# PubChem BioAssay AID2284169 (EPA ToxCast)
# Active and inactive are the calls of the source. How the source made its calls: active means hit-call score of the fitted dose curve at least 0.9, where 1 is the maximum; inactive means score below 0.9.
# Molecular target: human Opioid Receptor NOP (ORL1) Agonism, OPRL1 (gene 4987) (UniProt P41146)
# Test: ERF_FR_GPCR_hOPRL1: Eurofins (ERF) G Protein-Coupled Receptor (GPCR) Radioligand Binding LeadHunter Assay for human Opioid Receptor NOP (ORL1) Agonism
# Method: ERF_FR_GPCR_hOPRL1 is a biochemical, single-readout assay that uses extracted gene-proteins in a cell-free assay. Measurements were taken 1 hour after chemical dosing in a 96-well plate. See NOP (ORL1) Human Opioid GPCR Binding (Agonist Radioligand) Assay, Cerep.ERF_FR_GPCR_hOPRL1 is an assay component calculated from the ERF_FR_GPCR_hOPRL1 assay. It is designed to measure radioligand binding using a type of binding reporter as detected by scintillation counting with radiometry technology.Data from the assay component ERF_FR_GPCR_hOPRL1 was analyzed at the assay endpoint, ERF_FR_GPCR_hOPRL1, in the positive analysis fitting direction relative to DMSO as the negative control and baseline of activity. Using a type of binding reporter, gain-of-signal activity can be used to understand changes in binding as they relate to gene OPRL1. To generalize the intended target to other relatable targets, this assay endpoint is annotated to the gpcr intended target family, where the subfamily is opioid.
# Human cells are incubated for 60 minutes at room temprature with [3H]nociceptin ligand (0.1 nM) and Nociceptin as control inhibitor. Test Sample Requirements: Minimum for 1) Screen: 60 ul of 10 mM stock -OR- 1 mg (pre-weighed) for 10 uM final testing. 2) Dose Response: 90 ul of 10 mM stock -OR- 1 mg (pre-weighed) for a top concentration at 10 uM.
# human Opioid Receptor NOP (ORL1) Agonism, OPRL1 (gene 4987), sequence (P41146 whole entry, looked up): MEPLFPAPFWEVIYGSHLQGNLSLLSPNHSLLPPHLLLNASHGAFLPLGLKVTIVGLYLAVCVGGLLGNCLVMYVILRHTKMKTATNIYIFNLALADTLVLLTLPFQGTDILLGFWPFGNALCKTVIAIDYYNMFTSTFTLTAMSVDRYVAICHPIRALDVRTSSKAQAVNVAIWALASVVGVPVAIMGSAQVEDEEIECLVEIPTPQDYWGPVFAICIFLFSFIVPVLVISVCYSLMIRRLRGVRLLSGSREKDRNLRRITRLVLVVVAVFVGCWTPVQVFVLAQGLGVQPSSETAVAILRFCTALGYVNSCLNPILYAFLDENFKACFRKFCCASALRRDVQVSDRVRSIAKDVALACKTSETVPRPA
Structure (SMILES),outcome,AC50
CCCCC[C@H](O)CC(=O)CCc1ccc(O)c(OC)c1,inactive,
COc1cc(/C=C/C(=O)CC(=O)/C=C/c2ccc(O)c(OC)c2)ccc1O,,5 µM (active)
O=C(/C=C/c1ccc(O)cc1)CC(=O)/C=C/c1ccc(O)cc1,,3.86 µM (active)
COc1cc(CCC(=O)CC(=O)CCc2ccc(O)c(OC)c2)ccc1O,inactive,
